The record followed here is PubChem BioAssay AID1851 (National Center for Advancing Translational Sciences (NCATS), 2009).

As usually defined, the AC50 is the concentration giving half of the maximal activity seen.

In all, about 16,000 compounds went through this assay and about 5,800 (36%) were called active. Another 23% or so got no clear call; they are omitted. The list shows a part of the results. A number with no mark means an inactive call. The call rests on the fitted dose curve; in most records, active means well fitted curve in the direction sought with a large enough effect; inconclusive means small, poorly fitted or top-dose-only effect, or effect the other way; inactive means no such curve, though single readings can be large or run the other way.
On the % scale 0 is the no-effect control and ±100 the full control effect.

Sequence of Cytochrome P450 2C19 (Homo sapiens) (P33261 whole entry, looked up): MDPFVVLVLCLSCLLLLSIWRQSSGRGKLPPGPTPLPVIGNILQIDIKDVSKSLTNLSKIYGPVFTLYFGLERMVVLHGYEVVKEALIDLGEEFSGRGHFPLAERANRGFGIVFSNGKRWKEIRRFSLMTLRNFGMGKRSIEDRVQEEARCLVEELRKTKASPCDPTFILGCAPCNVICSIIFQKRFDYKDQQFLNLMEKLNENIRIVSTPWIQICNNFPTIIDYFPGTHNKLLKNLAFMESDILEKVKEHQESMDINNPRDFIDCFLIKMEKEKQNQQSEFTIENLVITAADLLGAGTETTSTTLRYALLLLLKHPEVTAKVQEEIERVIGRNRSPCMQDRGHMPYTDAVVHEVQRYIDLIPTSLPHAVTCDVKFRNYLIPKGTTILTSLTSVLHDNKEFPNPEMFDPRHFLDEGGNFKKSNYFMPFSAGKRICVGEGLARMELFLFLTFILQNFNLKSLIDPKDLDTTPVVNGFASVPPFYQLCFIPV

The assay concerns the target Cytochrome P450 2C19 (Homo sapiens) (UniProt P33261). The experiment in a line: Cytochrome panel assay with activity outcomes. Particulars: recombinant CYP, pro-luciferin dealkylation, luminescence, p450-cyp2c19; series mostly up to 57.1 µM; activity, negative = inhibition: at the top concentration.
On to `C[C@@H]1/C=C\CC(=O)OC[C@H]2O[C@@H](C=C[C@@H]2O)[C@H](C)/C=C\CC(=O)OC[C@H]2O[C@H]1C=C[C@@H]2O`, for which the activity, negative = inhibition was -20.1% [at 11.4 µM].
In the case of `O=C(O)[C@@H](O)[C@@H](O)[C@@H](O)[C@@H](O)C(=O)O` (tested in a mixture with another compound), the activity, negative = inhibition was 9.98% [at 25.6 µM].
Regarding `CCC(C)NS(=O)(=O)c1ccc(OCC(=O)NCC2CCCO2)cc1` (configuration not stated), the “activity, negative = inhibition” value was -20.6%.
On to `O=S(Cc1ccc(Br)cc1)Cc1nnc(SCc2ccc(Cl)cc2)n1-c1ccccc1` (configuration not stated), for which the AC50 is 10 µM (active).
With `Cc1cccc(C)c1NC(=O)C(c1ccc(Cl)cc1Cl)N1CCCCC1` (configuration not stated), the AC50 was 15.8 µM (active).
For the compound `Cc1ccc(C(=O)N/N=C\c2ccc[nH]2)cc1[N+](=O)[O-]`, the “activity, negative = inhibition” value was 1.23%.
Turning to `Cc1cc(NC(=O)CSc2nc3ccsc3c(=O)n2Cc2ccccn2)n[nH]1`, the AC50 is 15.8 µM (active).
Take `COc1ccc(-c2nc3cnc(OC)nc3n(C)c2=O)cc1`: the “activity, negative = inhibition” value is -0.6%.
For `Cc1ccc(N(C(=O)c2csnn2)C(C(=O)NC(C)(C)C)c2cccs2)cc1` (configuration not stated), the AC50 was 2.51 µM (active).
As to `CCOc1ccc(NC(=O)c2ccc(OC)cc2)cc1`, the “activity, negative = inhibition” value is -12.6%.
Turning to `CS(=O)(=O)N1CCC2(CCN(C(=O)Nc3cccc(C#N)c3)CC2)CC1`, the “activity, negative = inhibition” value was -27.4%.
Consider `O=C(O)[C@H]([C@H]1NCCS1)N1Cc2ccccc2C1`, for which the “activity, negative = inhibition” value was -31.8% [at 11.4 µM].
With `CCOc1cc(NC(=O)C2CCCCC2)c(OCC)cc1NC(=O)c1ccco1`, the AC50 is 7.94 µM (active).
For `O=C(CCN1C(=O)C2C3C=CC(C3)C2C1=O)NCCN1CCCc2ccccc21` (configuration not stated), the AC50 was 28.2 µM (active).
Take `COc1ccc(OC(=O)c2ccncc2)cc1`: the AC50 is 1.41 µM (active).
The same measure, in the same setting: for `Cc1sc(NC(=O)c2ccco2)c(C(c2ccncc2)N2CCOCC2)c1C` (configuration not stated) the value was 10 µM (active).
Regarding `CCC(=O)n1nc(-c2ccc(OC)cc2)nc1N`, the AC50 was 10 µM (active).
Take `NC(=O)c1ccc(NC(=O)C2CCCO2)cc1` (configuration not stated): the “activity, negative = inhibition” value was -17.7%.
Same read-out and setting: for `Cc1ccc(NC(=O)CN2C(=O)N/C(=C/c3ccc(C)o3)C2=O)cc1` the value was -3.63%.
For the compound `COc1ccccc1N1CCN(CCn2c(=O)[nH]c3c([nH]c4ccccc43)c2=O)CC1`, the “activity, negative = inhibition” value was -6.76%.
As to `O=C(O)Cc1cccnc1`, the activity, negative = inhibition is 9.66% [at 11.4 µM].
For the compound `COCC(=O)N1CCC2(CC1)CN(C(=O)Nc1ccccc1)C2`, the AC50 was 5.01 µM (active).
As to `CN(C)S(=O)(=O)Nc1ccccn1`, the activity, negative = inhibition was -1.75% [at 11.4 µM].
For `CCNc1ncc2nc(-c3cccs3)c(=O)n(CCc3ccccc3)c2n1`, the “activity, negative = inhibition” value was -40.1%.
The same measure, in the same setting: for `COc1ccc(C2C(C(=O)N3CCN(C)CC3)c3ccccc3C(=O)N2C2CCCCC2)cc1` (configuration not stated) the value was 2.2%.
Regarding `N#Cc1ccc(-c2ccccc2)nc1SCC(=O)c1cccc(Cl)c1`, the AC50 was 2.24 µM (active).
Consider `COCC(=O)N1CCC2(CCCN(C(=O)Nc3cccc(C#N)c3)C2)CC1`, for which the “activity, negative = inhibition” value is 16.8%.
On the same count and under the same terms, for `CCOC(=O)C[C@@H](C(=O)OCC)[C@@H]1CCCCC1=O` the value was -32.2% [at 11.4 µM]; for `CO[C@H]1COC(=O)C/C=C\[C@H](C)[C@@H](OC)COC(=O)[C@H](C)COC(=O)C/C=C\[C@@H]1C`, 9.22% [at 11.4 µM].
`COC(=O)[C@@]1(Cc2ccccc2)[C@H]2c3cc(C(=O)N4CCCC4)n(Cc4ccc(O)c(OC)c4)c3C[C@H]2CN1C(=O)c1ccccc1`: the AC50 was 0.501 µM (active).
As for `COC(=O)N1CCC2(CCCN(C(=O)Nc3ccc(OC)cc3)C2)CC1`, the “activity, negative = inhibition” value is -38.2%.
Take `CCN(CC)S(=O)(=O)c1ccc2c(c1)nc(SCC(=O)N1CCOCC1)n2-c1ccccc1OC`: the “activity, negative = inhibition” value is -25.7%.
For the compound `CC(=O)Nc1ccc(N2CCCCC2)cc1`, the AC50 was 31.6 µM (active).
For `Nc1ncnc2c1nc(Sc1ccc(Cl)cc1)n2[C@@H]1O[C@H]2COP(=O)(O)O[C@@H]2[C@H]1O`, the “activity, negative = inhibition” value is -24.6%.
As to `CCCCCC(=O)Nc1cccc(-c2nc3ncccc3o2)c1`, the AC50 was 14.1 µM (active).
Consider `Cc1ccc(C)c(NC(=O)C2CC3c4ccccc4C2c2ccccc23)c1` (configuration not stated), for which the AC50 was 20 µM (active).
Take `COC(=O)c1ccc(C23CC2(C(NP(=O)(c2ccccc2)c2ccccc2)c2ccccc2)C3)cc1` (configuration not stated): the AC50 was 10 µM (active).
For `COc1ccc(C(=O)N2CCC3(CCN(Cc4ccncc4)CC3)CC2)cc1`, the “activity, negative = inhibition” value is -24.1%.
In the case of `COc1ccc(-n2nc3cc(C)c(NC(=S)NC(=O)c4ccccc4C)cc3n2)cc1`, the “activity, negative = inhibition” value is -29.5%.
Regarding `CC(=O)[C@@]1(O)Cc2c(O)c3c(c(O)c2[C@H](O[C@H]2C[C@H](N)[C@H](O)[C@H](C)O2)C1)C(=O)c1ccccc1C3=O`, the AC50 entry is “inactive”.
Regarding `CCOC(=O)COc1c(OC)cc(Cl)cc1C1Nc2ccccc2C(=O)N1c1ccc(F)cc1` (configuration not stated), the AC50 is 0.501 µM (active).
Same read-out and setting: for `Cc1nc2c3cnn(-c4ccc(C)c(C)c4)c3ncn2n1` the value was 10 µM (active); for `COc1ccc(N(CC(=O)NCc2cccc(OC)c2)S(=O)(=O)c2c(C)noc2C)cc1`, 2 µM (active).
`O=C(Nc1cccc(F)c1)N1CC2(CCN(C(=O)c3csnn3)CC2)C1`: the “activity, negative = inhibition” value was -37.6%.
Same read-out and setting: next, `O=C(Cn1ccc(=O)[nH]c1=O)Nc1ccc(C(=O)O)c(O)c1`: 40.8% [at 11.4 µM].
Take `O=C(CSc1ccccn1)Nc1nc2ccc(Br)cc2s1`: the AC50 is 2 µM (active).
In the case of `CC(C)=CCc1c2c(c3occ(-c4ccc(O)c(O)c4)c(=O)c3c1O)C=CC(C)(C)O2`, the AC50 is 2 µM (active).
Consider `COc1cc(/C=C(/C#N)c2nc3ccccc3[nH]2)ccc1Oc1ncccc1[N+](=O)[O-]`, for which the AC50 was 3.98 µM (active).
Take `Clc1cc2c(c(CSC3=NCN(CC4CC4)CN3)c1)OCOC2`: the activity, negative = inhibition was 10.2% [at 11.4 µM].
On the same count and under the same terms, for `CC(C)=C1C(=O)NN(c2ccc(F)c(Cl)c2)C1=O` the value was -21.5%; for `NC(=S)SCCC(=O)O`, -6.93% [at 11.4 µM].
With `O=C(NCCNS(=O)(=O)c1ccc(Cl)cc1)c1cc(OCC(F)(F)F)ccc1OCC(F)(F)F`, the AC50 was 2.51 µM (active).
Turning to `CC1(C(=O)CSc2nc3ccccc3s2)CCC(=O)O1` (configuration not stated), the AC50 is 11.2 µM (active).
For `O=C(N/N=C/c1ccc2c(c1)OCO2)/C(=C/c1ccc2c(c1)OCO2)NC(=O)c1ccccc1`, the AC50 is 14.1 µM (active).
As to `CCOCCCNC(=O)C1CCN(S(=O)(=O)N2CC(C)CC(C)C2)CC1` (configuration not stated), the “activity, negative = inhibition” value was -22.9%.
Take `COc1cc(/C=C(\C#N)C(N)=O)cc(CSc2nc3ccccc3s2)c1O`: the AC50 was 3.16 µM (active).
Turning to `COc1cc(/C=N/NC(=O)c2cccs2)ccc1OCc1ccccc1`, the AC50 is 1.41 µM (active).
Still for that read-out and setting: next, `CCS(=O)(=O)N1CCN(c2c(Cl)cccc2[N+](=O)[O-])CC1`: 10 µM (active).
In the case of `CCOC(=O)c1c(C)n(C)c2ccc(OC)c(NS(=O)(=O)c3ccc(Cl)s3)c12`, the AC50 was 0.282 µM (active).
Turning to `O=C(CN1C(=O)NC2(CCCC2)C1=O)NCCC1=CCCCC1`, the AC50 was 14.1 µM (active).
With `C/C=C\C[C@@H](C)[C@@H](O)[C@H]1C(=O)N[C@@H](CC)C(=O)N(C)CC(=O)N(C)[C@@H](CC(C)C)C(=O)N[C@@H](C(C)C)C(=O)N(C)[C@@H](CC(C)C)C(=O)N[C@@H](C)C(=O)N[C@H](C)C(=O)N(C)[C@@H](CC(C)C)C(=O)N(C)[C@@H](CC(C)C)C(=O)N(C)[C@@H](C(C)C)C(=O)N1C`, the “activity, negative = inhibition” value was -9.22%.
Turning to `Cc1cccc(CSCCNC(=O)c2ccc(N(C)S(=O)(=O)c3ccccc3)cc2)c1`, the AC50 is 1.12 µM (active).
In the case of `CCN(CC)CCNC(=O)c1cc(Br)c(N)cc1OC`, the AC50 entry is “inactive”.
`C[C@@H](C(=O)NCc1cccc2ccccc12)[C@H]1C[C@]1(C)[C@H](NC(=O)OCc1ccccc1)c1ccccc1`: the AC50 is 2.51 µM (active).
As for `CO[C@H]1COC(=O)[C@@H](C)COC(=O)[C@@H](COCc2ccccc2)NC(=O)C/C=C\[C@H]1C`, the activity, negative = inhibition is 37.5% [at 11.4 µM].
Consider `Cc1ccc(-c2csc(C(C#N)=C3CCCC3)n2)cc1`, for which the AC50 was 2.24 µM (active).
With `COc1cccc([C@@H]2Oc3ccc(OC)cc3C(=O)[C@H]2O)c1`, the AC50 is 1 µM (active).
Turning to `Cc1nc(NS(=O)(=O)c2ccc(Br)cc2)c2c3c(sc2n1)CCC3`, the AC50 was 3.55 µM (active).
Regarding `CN1[C@@H](CC(=O)c2ccccc2)CCC[C@@H]1C[C@@H](O)c1ccccc1`, the AC50 entry is “inactive”.
For the compound `CCN(CC)S(=O)(=O)c1cccc(C(=O)N[C@H](C(=O)OCC(=O)NC(=O)NC)C(C)C)c1`, the AC50 was 7.94 µM (active).
Take `NC(=O)c1cccc(N)c1`: the “activity, negative = inhibition” value was -27.6%.
In the case of `O=C(CC(=O)N/N=C\c1c(Cl)cccc1Cl)NCc1ccccc1`, the AC50 is 2.51 µM (active).
As for `Cn1cc(-c2nc3cnc(N4CCNCC4)nc3n(C)c2=O)c2ccccc21`, the AC50 is 10 µM (active).
Take `COC(=O)C/C=C\[C@@H](C)[C@@H](/C=N\OC[C@@H](O)COCc1ccco1)OC`: the activity, negative = inhibition was -19.2% [at 11.4 µM].
As to `Cc1nc2c(ccc3nc(NC(=O)c4ccc5c(c4)OCCO5)sc32)s1`, the AC50 is 2.51 µM (active).
On the same count and under the same terms, next, `O=C(NNC(=O)c1cc(-c2ccc(Cl)c(Cl)c2)nc2ccccc12)Nc1ccccc1`: 4.47 µM (active).
Regarding `CC(C)(C)NC(=O)CSc1nnc(Cc2ccc3c(c2)OCO3)n1C1CCCCC1`, the “activity, negative = inhibition” value was -6.41%.
Turning to `O=C(NCC1CCCO1)c1cc(-c2ccc(Cl)cc2Cl)on1` (configuration not stated), the AC50 was 15.8 µM (active).
As to `Cn1cccc1C(=O)N1CCC2(CC1)CN(C(c1ccccc1)c1ccccc1)C2`, the “activity, negative = inhibition” value is -38.6%.
`CN(C)CC(CN(C)C)c1ccccn1`: the “activity, negative = inhibition” value is 4.36% [at 11.4 µM].
Take `Cc1ccc(NC(=O)CCSc2nnc3ccccn23)cc1`: the AC50 is 0.794 µM (active).
As for `C=CCNc1nc(-c2ccc(Cl)cc2)cs1`, the AC50 was 3.16 µM (active).
For `COCCNC(=O)[C@H](C)[C@@H]1C[C@@]1(C)[C@@H](NC(=O)OCc1ccccc1)c1ccccc1`, the AC50 is 3.16 µM (active).
Consider `C[C@@H](C(=O)Cc1ccc2ccccc2c1)[C@@H]1C[C@@]1(C)[C@@H](NP(=O)(c1ccccc1)c1ccccc1)c1ccccc1`, for which the “activity, negative = inhibition” value was -26.1%.
Consider `OC(Cc1nc2ccccc2[nH]1)c1ccccc1Cl` (configuration not stated), for which the AC50 is 8.91 µM (active).
Turning to `C=CCOC(=O)C1=C(C)NC(SC)=C(C#N)C1c1cccs1` (configuration not stated), the AC50 was 0.178 µM (active).
As to `COc1ccc(C(=O)N2CCC3(CC2)CN(C(=O)NC(C)C)C3)cc1`, the “activity, negative = inhibition” value is 9.55%.
As to `OC[C@H](S)CS`, the “activity, negative = inhibition” value is -35.3% [at 11.4 µM].
Still for that read-out and setting: next, `CN(C)c1ncnc2ccc(-c3cccnc3)cc12`: -21.3%.
With `C#CCN1C(C)=C(C(=O)OC)[C@@H](c2cccc([N+](=O)[O-])c2)C(C(=O)OCC)=C1C`, the AC50 is 5.01 µM (active).
Regarding `CCC1CCCCN1Cc1cc(OC)c(O)c([N+](=O)[O-])c1` (configuration not stated), the “activity, negative = inhibition” value is -2.44%.
Still for that read-out and setting: next, `CCOC(=O)C(C)(C)[C@H](O)C(C)C`: 3.67% [at 11.4 µM].
